Pf Dd2 inh – Plasmodium falciparum Dd2 growth inhibition. AID 1347417. 120,000 compounds, 4.3% hits. Potency, µM (top dose mostly 28.9 µM), actives largely listed as inhibitors. P. falciparum Dd2 growth, SYBR Green, 72 h; active means well fitted inhibition curve with a large enough effect; further: nearly all actives have a fitted effect of over 65% in size
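Readout: SYBR Green fluorescence, 485 nm excitation, 535 nm emission, after ~16 h lysis at 37C. Before that, Dd2-infected red cells (2.5% hematocrit) grew 72 h with compound, 29 uM top final concentration.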
Large screens that a line does not name were inactive. The sample as a whole holds a higher share of hits than the screen did.

Cc1cc2nc3n(c(=O)c2n1CC(=O)Nc1cccc(C(C)C)c1)CCCC3	none
CC1=C[C@@H](CN)[C@H](C(C)C)C[C@H]1Cc1nc2ccc(C)cc2[nH]1	Pf Dd2 inh 10µM
CC(=O)NCCC(=O)N1Cc2ccccc2CC2(CCN(CC3CCNC3)C2)C1 (stereo not given)	none
COc1ccc(Cn2c(=O)[nH]c3cc(C(=O)N4CCN(c5cc(C)ccc5C)CC4)ccc3c2=O)cc1	none
O=C(c1cn(CC2CCCO2)nn1)N1CCN(c2cccc(C(F)(F)F)c2)CC1 (stereo not given)	none
CCS(=O)(=O)N1CCC(Cc2ncc(C)n2Cc2ccccc2)C1 (stereo not given)	Pf Dd2 inh 11.2µM
Cc1ccc(-c2c(C(=O)NCCc3ccc(Cl)cc3)oc(=O)c3ccccc23)cc1	none
COc1ccc(-c2cc3c(nc2-c2ccccc2)nc(C(=O)NCCN(C)C)n3C)cn1	Pf Dd2 inh 7.1µM
CCCOc1nccnc1NC1CCN(C(=O)c2ccccn2)CC1	none
CCc1cc(N2CCCC(C(=O)c3sccc3C)C2)ncn1 (stereo not given)	none
CCn1nccc1C(=O)N1CCC2(CC1)CCC(O)(CN(C)C)CC2	none
O=C(c1cccs1)N1CCC2(CC1)NC(=O)N(Cc1ccccc1)C2=O	none
COC(=O)[C@@H]1Cc2c([nH]c3ccccc23)[C@H]2C[C@@H](NCCN(C)C)C[C@@H](c3cccc(Cl)c3)N21	Pf Dd2 inh 2.82µM
CN1CCN(C(=O)c2cnc(-c3ccccn3)nc2)[C@H]2CS(=O)(=O)C[C@H]21	none
O=C1C(c2ccc(F)cc2)N(Cc2ccccc2Cl)C(=O)CN1C1CCCCC1 (stereo not given)	none
COc1ccc(OC)c(CCNC(=O)c2cnn(-c3ccccc3Cl)c2C2CCN(C(=O)OC(C)(C)C)CC2)c1	Pf Dd2 inh 7.9µM
COCCN(CCOC)CC[C@@H]1CC[C@H](O)[C@@H](C(=O)NCc2ccc(OC)cc2)O1	none
Cc1ccc(C(=O)NC2CCN(c3cc(C(F)(F)F)nc(C)n3)CC2)cc1	none
COc1ccc(-c2ccccc2NC(=O)C2CCCN2C(=O)CC(C)(C)C)cc1 (stereo not given)	none
CCN(CC)Cc1nc(C2(O)CCN(C3CCN(C(C)=O)CC3)CC2)cs1	none
COC(=O)c1ccccc1NC(=O)CSc1n[nH]c(C)n1	none
O=C(NCc1cccc(Cl)c1)c1noc(-c2ccc3c(c2)OCO3)n1	none
O=C(c1nc(-c2ccccc2)c2ccccn12)N1CCN(c2ncccn2)CC1	none
C=CCC(=O)N1CCCC1C(=O)Nc1ccc(-c2cccc(OC)c2)cc1 (stereo not given)	none
Cc1nc(CN2Cc3nc(-c4cn[nH]c4)ccc3OCC2=O)cs1	none
O=c1c2oc3ccccc3c2n(Cc2cccc(C(F)(F)F)c2)c(=O)n1Cc1ccc2c(c1)OCO2	Pf Dd2 inh 7.9µM
CCN(CC)C(=O)CSc1nc(-c2ccccc2F)nc2c1Cc1c(CO)cnc(C)c1O2	Pf Dd2 inh 11µM
COc1ccc2[nH]cc(CCNC(=O)CCC[C@H]3NC[C@@H]4C[C@H]3CN(Cc3ccccc3)C4)c2c1	Pf Dd2 inh 10µM
O=C1CC(c2c(F)cccc2Cl)c2c(ccc3ccccc23)N1 (stereo not given)	none
Cc1ccc(-c2cn3c(n2)sc2cc(C(=O)NCCC4=CCCCC4)ccc23)cc1	none
CC(C)c1nc2c(NC(=O)COc3ccccc3)cccn2n1	none
COc1ccc(CN2C(=O)[C@@H]3C[C@@H](O)CN3C3(CN(Cc4cccnc4)C3)C2=O)cc1	none
O=C(CN1C(=O)NC(c2ccccc2)C2=C1COC2=O)NC1CCCC1 (stereo not given)	none
COc1ccc(CN(Cc2ccco2)c2cnc(S(C)(=O)=O)nc2C(=O)Nc2ccc(C)cc2C)cc1	none
C[C@@H](NC(=O)Cc1ccccc1)c1c(-c2ccc(Cl)cc2)noc1C(=O)O	none
Cc1sc2c(c1C)c(=O)n(-c1ccc(Cl)cc1)c(=O)n2Cc1cc(=O)n2ccccc2n1	none
O=C(c1ccccc1Cl)N1CCC2(C1)C(=O)N(CCc1ccccc1)c1ccccc12 (stereo not given)	none
O=S1(=O)CCC(S(=O)(=O)Nc2ccc(F)cc2)C1 (stereo not given)	none
Cc1ccccc1[C@@H]1CN(Cc2cnn(CCC(=O)O)c2)C[C@H]1C(=O)O	none
O=C1NCCCCCN(C(=O)c2cccs2)[C@H]2CCCC[C@@H]12	none
COc1ccc(-n2c(SCC(=O)NC3CCCCC3)nc3c([nH]c4ccccc43)c2=O)cc1	Pf Dd2 inh 10µM
Cc1ccc(F)cc1NC(=O)c1ccc(Cn2nc(N3CCN(c4ccccc4)CC3)ccc2=O)o1	Pf Dd2 inh 11.2µM
Cc1cn2nc(C(=O)NCc3cccc(Cl)c3)cc2c(N2CCCC2)n1	none
Cn1cccc1CN1CCCN(S(=O)(=O)c2ccccc2)CCC(=O)NCC1	none
O=C1NCc2ccccc2CC12CCCCN2Cc1cccc(F)c1 (stereo not given)	none
Cc1nc(C2CC2)ncc1C(=O)N(C/C=C/c1ccccc1)C1CC1	none
O=C(CN1C(=O)COc2ccc(C(=O)COc3cccc(F)c3)cc21)NCc1ccc2c(c1)OCO2	none
Cc1cncc(C(=O)N2CCOc3c(O)cc(-c4nc5ccccc5s4)cc3C2)c1	Pf Dd2 inh 7.94µM
O=C(c1ccccc1)N1CCc2c(n(Cc3ccccc3)n(-c3ccccc3)c2=O)C1	none
Cc1ccc(NC(=O)C2CCN(S(=O)(=O)c3cccc4nsnc34)CC2)cc1	none
COc1cccc(CNC(=O)[C@@H]2C[C@@H](O)CN2C2CCN(C(=O)c3ccccc3)CC2)c1	none
COc1ccc(C(=O)N2CCCN(S(=O)(=O)c3ccccc3)CCC(=O)NCC2)cc1	none
O=C(c1ccccc1F)N1CC(c2nnc(-c3ccncc3)o2)C2(CCOCC2)C1 (stereo not given)	none
COCCN1CCC2(CCC1=O)CCN(C(=O)Nc1ccc(Br)cc1)CC2	none
CC(=O)c1cccc(C(=O)N2CCC3(CC2)NC(=O)N(Cc2ccc(C)cc2)C3=O)c1	none
O=[S+]([O-])(Nc1nncs1)c1ccc2c(c1)OCCN(Cc1cccs1)C2	none
CN(C)c1ccc(CN2CCC[C@H]2c2nc(-c3ccnc(N4CCC(C(N)=O)CC4)c3)no2)cc1	none
COCCn1ncc(N2CCCC(CC(=O)Nc3ccc(C)cc3C)C2)cc1=O (stereo not given)	none
Cc1ccc(Cl)cc1-n1ncc2c(NCCc3ccccc3)ncnc21	none
COc1ccc2nc([C@H]3CCN(C4CCN(C(C)=O)CC4)C3)[nH]c2c1	none
O=S(=O)(Nc1nc2n(n1)C(c1ccccc1)C=C(c1ccc(Cl)cc1)N2)c1ccccc1 (stereo not given)	none
O=C(O)C[C@@H]1CCN(C(=O)Nc2ccc(C(F)(F)F)cc2)C[C@@H]1CCN1CCN(c2ccccn2)CC1	none
O=C(NCCc1ccc(Cl)cc1)c1nc(-c2ccc(Cl)nc2)c2cnccn12	Pf Dd2 inh 8.9µM
O=C(NCc1cccnc1)c1nc(-c2ccccc2)c2ccccn12	Pf Dd2 inh 10µM
COc1ccc(-c2cc(CC3(NCC(C)(C)C)COC3)no2)cc1	none

Assay outcomes as filed in PubChem BioAssay.
